In PubChem BioAssay AID1159580 (chemical genetic matrix, 2015):
Where “and” joins values, the source holds several entries; their conditions need not be identical. Identical values can stand only once. About 2,000 (36%) of roughly 5,500 compounds were called active. Roughly 18% stayed inconclusive and do not appear here. Cut-off read from the data, not from the text of the source: active = normalized growth mostly below about 0.91 (no sharp cut-off); inconclusive = no clear call, values can overlap the other calls; inactive = mostly above about 0.92. The list shows a part of the results.

Assay: chemical genetic growth profiling, strain panel (AID 1159580);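 note: tested at 20 µM; growth read once vehicle control cultures reached saturation at 30 °C; 1 = growth at the plate median or of vehicle wells; lower values mean less growth of the strain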
Details: growth OD

Measured: normalized growth

O=c1n(CCCN2CCN(c3cccc(Cl)c3)CC2)nc2ccccn12
inactive: S. cerevisiae deletion strains, locus YJR066W, strain TOR1, active compounds read low 0.943 | S. cerevisiae deletion strains, locus YJR075W, strain HOC1, active compounds read low 0.94 and 0.981 | S. cerevisiae deletion strains, locus YKL009W, strain mrt4, active compounds read low 0.967 | S. cerevisiae deletion strains, locus YKL068W, active compounds read low 0.989 | S. cerevisiae deletion strains, locus YKL085W, strain MDH1 (second series), active compounds read low 0.992 | S. cerevisiae deletion strains, locus YKL085W, strain MDH1, active compounds read low 0.992 | S. cerevisiae deletion strains, locus YKL160W, strain elf1, active compounds read low 0.986 | S. cerevisiae deletion strains, locus YKL190W, strain CNB1, active compounds read low 0.986 | S. cerevisiae deletion strains, locus YKR001C, strain vps1, active compounds read low 0.972 | S. cerevisiae deletion strains, locus YKR026C, strain gcn3, active compounds read low 0.984 | S. cerevisiae deletion strains, locus YKR091W, strain srl3, active compounds read low 0.993 | S. cerevisiae deletion strains, locus YLL001W, strain dnm1, active compounds read low 0.986 | S. cerevisiae deletion strains, locus YLL026W, active compounds read low 0.986 | S. cerevisiae deletion strains, locus YLL041C, strain sdh2, active compounds read low 0.994 | S. cerevisiae deletion strains, locus YLR027C, strain aat2, active compounds read low 0.979 | S. cerevisiae deletion strains, locus YLR039C, strain RIC1, active compounds read low 0.975 | S. cerevisiae deletion strains, locus YLR058C, strain SHM2, active compounds read low 0.964 | S. cerevisiae deletion strains, locus YLR102C, strain apc9, active compounds read low 0.993 | S. cerevisiae deletion strains, locus YLR113W, strain HOG1, active compounds read low 1 | S. cerevisiae deletion strains, locus YLR221C, strain rsa3, active compounds read low 0.985 | S. cerevisiae deletion strains, locus YLR258W, strain gsy2, active compounds read low 0.99 | S. cerevisiae deletion strains, locus YLR262C, strain YPT6 (second series), active compounds read low 0.965 | S. cerevisiae deletion strains, locus YLR262C, strain YPT6, active compounds read low 0.948 | S. cerevisiae deletion strains, locus YLR268W, strain sec22, active compounds read low 0.98 | S. cerevisiae deletion strains, locus YLR320W, strain mms22, active compounds read low 0.966 | S. cerevisiae deletion strains, locus YLR330W, strain CHS5, active compounds read low 0.989 | S. cerevisiae deletion strains, locus YLR342W, strain FKS1 (second series), active compounds read low 1.04 | S. cerevisiae deletion strains, locus YLR342W, strain FKS1, active compounds read low 0.983 | S. cerevisiae deletion strains, locus YLR357W, strain rsc2, active compounds read low 0.932 | S. cerevisiae deletion strains, locus YLR370C, strain arc18, active compounds read low 0.982 | S. cerevisiae deletion strains, locus YLR371W, strain rom2, active compounds read low 0.994 | S. cerevisiae deletion strains, locus YLR384C, strain iki3, active compounds read low 0.983 | S. cerevisiae deletion strains, locus YLR418C, strain cdc73, active compounds read low 1 | S. cerevisiae deletion strains, locus YML016C, strain PPZ1, active compounds read low 0.98 | S. cerevisiae deletion strains, locus YML032C, strain rad52, active compounds read low 0.979 | S. cerevisiae deletion strains, locus YML120C, strain ndi1, active compounds read low 0.977 | S. cerevisiae deletion strains, locus YML124C, strain tub3, active compounds read low 0.989 | S. cerevisiae deletion strains, locus YMR058W, strain fet3, active compounds read low 0.976 | S. cerevisiae deletion strains, locus YMR078C, strain ctf18, active compounds read low 0.995 | S. cerevisiae deletion strains, locus YMR125W, strain sto1, active compounds read low 0.969 | S. cerevisiae deletion strains, locus YMR129W, active compounds read low 0.984 | S. cerevisiae deletion strains, locus YMR205C, strain PFK2, active compounds read low 0.964 | S. cerevisiae deletion strains, locus YMR223W, strain ubp8, active compounds read low 1.01 | S. cerevisiae deletion strains, locus YMR231W, strain pep5, active compounds read low 0.989 | S. cerevisiae deletion strains, locus YMR263W, strain SAP30, active compounds read low 0.983 | S. cerevisiae deletion strains, locus YMR307W, strain GAS1, active compounds read low 1.08 and 1.01 | S. cerevisiae deletion strains, locus YNL067W, strain RPL9B, active compounds read low 0.969 | S. cerevisiae deletion strains, locus YNL071W, strain lat1, active compounds read low 0.963 | S. cerevisiae deletion strains, locus YNL153C, strain GIM3, active compounds read low 0.945 | S. cerevisiae deletion strains, locus YNL175C, strain NOP13, active compounds read low 0.999 | S. cerevisiae deletion strains, locus YNL183C, strain NPR1, active compounds read low 0.943 | S. cerevisiae deletion strains, locus YNL197C, strain WHI3, active compounds read low 1 | S. cerevisiae deletion strains, locus YNL209W, strain ssb2, active compounds read low 0.989 | S. cerevisiae deletion strains, locus YNL224C, strain SQS1, active compounds read low 0.998 | S. cerevisiae deletion strains, locus YNL233W, strain BNI4, active compounds read low 0.956 | S. cerevisiae deletion strains, locus YNL248C, strain rpa49, active compounds read low 0.976 | S. cerevisiae deletion strains, locus YNL250W, strain rad50, active compounds read low 0.973 | S. cerevisiae deletion strains, locus YNL271C, strain bni1, active compounds read low 0.986 | S. cerevisiae deletion strains, locus YNL298W, strain CLA4, active compounds read low 0.999 | S. cerevisiae deletion strains, locus YNL307C, strain MCK1, active compounds read low 0.993 | S. cerevisiae deletion strains, locus YNL322C, strain KRE1 (second series), active compounds read low 0.964 | S. cerevisiae deletion strains, locus YNL322C, strain KRE1, active compounds read low 0.997 | S. cerevisiae deletion strains, locus YNR049C, strain mso1, active compounds read low 0.979 | S. cerevisiae deletion strains, locus YNR052C, strain pop2, active compounds read low 0.992 | S. cerevisiae deletion strains, locus YOL006C, strain TOP1, active compounds read low 0.781 | S. cerevisiae deletion strains, locus YOL012C, strain htz1 1.02 | S. cerevisiae deletion strains, locus YOL147C, strain pex11, active compounds read low 0.992 | S. cerevisiae deletion strains, locus YOR001W, strain rrp6, active compounds read low 0.991 | S. cerevisiae deletion strains, locus YOR061W, strain CKA2, active compounds read low 0.965 | S. cerevisiae deletion strains, locus YOR069W, strain VPS5, active compounds read low 0.987 | S. cerevisiae deletion strains, locus YOR070C, strain gyp1, active compounds read low 0.974 | S. cerevisiae deletion strains, locus YOR080W, strain dia2, active compounds read low 0.975 | S. cerevisiae deletion strains, locus YOR083W, strain WHI5 (second series), active compounds read low 1.02 | S. cerevisiae deletion strains, locus YOR083W, strain WHI5, active compounds read low 0.984 | S. cerevisiae deletion strains, locus YOR106W, strain vam3, active compounds read low 0.977 | S. cerevisiae deletion strains, locus YOR136W, strain idh2, active compounds read low 0.983 | S. cerevisiae deletion strains, locus YOR144C, strain elg1, active compounds read low 0.996 | S. cerevisiae deletion strains, locus YOR184W, strain ser1, active compounds read low 0.992 | S. cerevisiae deletion strains, locus YOR231W, strain MKK1, active compounds read low 1 | S. cerevisiae deletion strains, locus YOR265W, strain rbl2, active compounds read low 0.969 | S. cerevisiae deletion strains, locus YOR270C, strain vph1, active compounds read low 0.902 | S. cerevisiae deletion strains, locus YOR290C, strain snf2, active compounds read low 0.939 | S. cerevisiae deletion strains, locus YOR316C, strain cot1, active compounds read low 0.99 | S. cerevisiae deletion strains, locus YPL051W, strain arl3, active compounds read low 0.982 | S. cerevisiae deletion strains, locus YPL078C, strain atp4, active compounds read low 0.975 | S. cerevisiae deletion strains, locus YPL106C, strain sse1, active compounds read low 0.971 | S. cerevisiae deletion strains, locus YPL240C, strain hsp82, active compounds read low 0.984 | S. cerevisiae deletion strains, locus YPL241C, strain CIN2, active compounds read low 0.997 | S. cerevisiae deletion strains, locus YPL256C, strain CLN2, active compounds read low 1.01 | S. cerevisiae deletion strains, locus YPR119W, strain clb2, active compounds read low 0.99 | S. cerevisiae deletion strains, locus YPR141C, strain kar3, active compounds read low 0.984 | S. cerevisiae deletion strains, locus YPR163C, strain tif3, active compounds read low 0.991 | S. cerevisiae deletion strains, locus YPR167C, strain met16, active compounds read low 1 | S. cerevisiae deletion strains, strain wtn01, active compounds read low 1.03 | S. cerevisiae strains, strain wild type, active compounds read low 0.979
